Compound activity from PubChem BioAssay.
NPSR antag: neuropeptide S receptor (human) antagonism, cAMP. CHO-NPSR cells, cAMP TR-FRET, antagonist mode. 1% of 220,000 active. Q6W5P4. Potency, µM (titrated, usually from 38.3 µM), inactives show at the top dose activity change, negative = inhibition, most hits filed as inhibitors; note: potency is the fitted concentration of half-maximal effect; nearly all actives have a fitted effect of over 50% in size
ALDH1A1 inh: ALDH1A1 (human) enzyme inhibition | 7.3% of 220,000 active | Potency, µM (series often up to 75.3 µM), for inactives: at the top dose activity, negative = inhibition, hits mostly inhibitors | Purified ALDH1A1, NADH fluorescence, propionaldehyde substrate | AID 1030 | P00352; active = well fitted inhibition curve with a large enough effect, not every such curve was filed as active; inconclusive = small, poorly fitted or top-dose-only effect, or another doubt; inactive = no such curve, though single readings can be large or run the other way;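 note: potency is the fitted concentration of half-maximal effect; plate controls were no enzyme wells and a reference inhibitor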
IMPase Li cell: membrane-permeable IMPase blocker, potentiated with lithium; CHO-M1 cells, IP1 TR-FRET (IP-One), carbachol + lithium; Potency, µM (doses to about 59.4 µM), inactives show top-dose activity, negative = IMPase inhibition, actives largely listed as inhibitors; 0.35% of 210,000 active;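 note: IP1 builds up when IMPase is blocked and the TR-FRET signal falls; potency is the fitted concentration of half-maximal effect; plate controls were basal vehicle for no effect and high inhibitor control for full effect; nearly all actives have a fitted effect of over 50% in size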
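Steps: plate 2000 CHO-M1 cells per well and culture 16–30 h; add compound and lithium; incubate 30 min, 37C; add d2-IP1 tracer and Eu cryptate anti-IP1 antibody in lysis buffer; read after 10 min at room temperature.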
ALOX12 inhib: inhibitors of human 12-lipoxygenase (ALOX12); P18054; purified 12-hLO, xylenol orange hydroperoxide absorbance; Potency, µM (doses to about 57.1 µM), inactives show top-dose activity change, negative = inhibition, most hits filed as inhibitors; 0.12% of 150,000 active; AID 1452; note: potency is the fitted concentration of half-maximal effect; nearly all actives have a fitted effect of over 55% in size
Target sequence (P18054 whole entry, looked up): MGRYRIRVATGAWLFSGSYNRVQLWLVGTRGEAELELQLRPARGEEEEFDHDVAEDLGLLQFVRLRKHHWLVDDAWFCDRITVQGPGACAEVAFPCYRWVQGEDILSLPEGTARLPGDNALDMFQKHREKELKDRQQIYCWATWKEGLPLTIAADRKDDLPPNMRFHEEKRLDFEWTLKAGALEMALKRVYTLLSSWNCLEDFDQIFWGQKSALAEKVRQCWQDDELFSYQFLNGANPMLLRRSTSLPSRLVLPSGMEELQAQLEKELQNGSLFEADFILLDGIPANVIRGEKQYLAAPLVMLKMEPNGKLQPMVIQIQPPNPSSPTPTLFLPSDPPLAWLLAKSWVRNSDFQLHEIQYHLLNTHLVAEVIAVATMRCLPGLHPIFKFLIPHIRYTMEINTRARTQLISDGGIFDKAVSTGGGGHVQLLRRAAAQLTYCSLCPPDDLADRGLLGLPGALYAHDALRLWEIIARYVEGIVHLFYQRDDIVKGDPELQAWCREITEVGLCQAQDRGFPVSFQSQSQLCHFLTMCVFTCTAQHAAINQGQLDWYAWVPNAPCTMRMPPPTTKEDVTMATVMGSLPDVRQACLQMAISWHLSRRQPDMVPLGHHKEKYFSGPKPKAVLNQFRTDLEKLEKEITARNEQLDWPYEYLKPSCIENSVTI
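Purified human 12hLO (150 nM final) was preincubated with compounds for 15 min at room temperature in 25 mM Hepes pH 7.0, 0.01% Triton X-100, then reacted with 40 uM arachidonic acid for 30 min. Hydroperoxide was detected with ferrous iron/xylenol orange.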
HPGD inh: blocks human HPGD enzyme activity; P15428; purified HPGD, NADH fluorescence kinetic, PGE2 substrate; Potency, µM, inactives show at the highest dose activity change, negative = inhibition, usual class: inhibitors; 4.3% of 150,000 active; AID 894; active = well fitted inhibition curve with a large enough effect, not every such curve was filed as active; inconclusive = small, poorly fitted or top-dose-only effect, or another doubt; inactive = no such curve, though single readings can be large or run the other way; note: potency is the fitted concentration of half-maximal effect
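NADH formation kinetics: reaction with 30 uM PGE2 and 1 mM NAD+ (final), 20 nM enzyme, Tris-HCl pH 8 with Tween 20, after 15 min compound preincubation at room temperature. Fluorescence change, last versus first of five reads.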
IMPase cell inh: cell-permeable inhibitors of inositol monophosphatase (IMPase) | 120,000 tested, under 10 active | AID 901 | CHO-M1 cells, IP1 accumulation, HTRF TR-FRET ratio | P97697 | inhibition (IP1 accumulation), % at 46.1 µM; active = well fitted curve in the direction sought with a large enough effect in the signal ratio, not every such curve was filed as active; inconclusive = small, poorly fitted or top-dose-only effect, or a change in a side signal; inactive = no such curve, though single readings can be large or run the other way; the % refers to the signal ratio;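 note: cells stimulated with carbachol in lithium chloride buffer; plate controls were DMSO basal wells for no effect and reference inhibitor wells for full effect; higher means more IMPase inhibition seen as more IP1 and lower FRET ratio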
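CHO-M1, 2000 cells/well, cultured 16–30 h; cpd up to 46 uM; carbachol (50 uM solution, stimulation buffer w/ 50 mM LiCl, pH 7.4), 30 min 37C; IP-One TR-FRET, 10 min RT; Ex 320/Em 665, 620; Hill-fit AC50.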
* marks the source's active call; other numbers are inactive results; ? = inconclusive; / = no result given; ! = not confirmed by another sample; [ ] = remark or other dose. The list is not random: actives were taken first. Their share in the collection is about 8.9%. Unless noted, calls come from the whole dose curve; as a rule, active = well fitted curve in the direction sought with a large enough effect; inconclusive = small, poorly fitted or top-dose-only effect, or another doubt; inactive = no such curve, though single readings can be large; an effect the other way counts as inactive or inconclusive. Unless noted, % is set by controls: 0 for no effect and ±100 for the full control effect.

SMILES	NPSR antag	ALDH1A1 inh	IMPase Li cell	ALOX12 inhib	HPGD inh	IMPase cell inh
O=c1cc(-c2ccc(O)cc2)oc2ccc(O)cc12	-1%	4%	16%	7%	20µM*	/
CCOc1cc(/C=C2/C(=N)N3OC(C)=CC3=NC2=O)ccc1OC(=O)c1ccco1	-26%	10µM*	4%	/	/	/
COc1ccc2nc3ccccc3nc2c1	39%	?	-4%	/	/	/
O=C(NCCCc1ccccc1)c1ccc(Br)o1	-5%[46.1 µM]	?	8%[38.3 µM]	1%	25µM*	4
COc1cccc(C(=O)/C(C#N)=N/Nc2cccc(-c3ccnc(C)n3)c2)c1	60%[7.67 µM]	/	/	/	/	/
O=C(N/C=C/c1ccccc1)Nc1ccc(Cl)cc1	-10%[46.1 µM]	?	9%[38.3 µM]	-21%	-15%	-4
CSc1ccc(C(=O)C2CCCN(Cc3cccc4nccnc34)C2)cc1 (stereo not drawn)	-20%	/	/	/	/	/
O=C(c1ccc(Cl)nc1)N1CCc2ccccc2C1	-1%[46.1 µM]	-1%	13%[38.3 µM]	-9%	7.9µM*	-11
COc1cc(C(=O)Nc2cc(C)cc(C)c2)c(-n2cnnn2)cc1OC	-2%	8%	4%	/	/	/
COc1cc(/C=C2\SC(=Nc3ccc(O)cc3)NC2=O)cc(OC)c1O	4%	5%	15%	/	/	/
COC1=C(Nc2ccc(O)cc2)C(=O)c2ccccc2C1=O	-33%	18µM*	40%	-6%	28µM*	/
CCC(=O)Nc1ccc(-c2nnc(SCc3ccc(C(=O)Nc4nccs4)cc3)n2CC)cc1	-17%[46.1 µM]	?	-19%[38.3 µM]	-3%	?	6
CN1/C(=C\C=N\NC(=O)c2ccccc2Br)C(C)(C)c2ccccc21	-3%	28µM*	16%	-3%	-30%	/
Cc1ccc(NC(=O)c2cc(=O)c3ccccc3o2)cc1S(=O)(=O)N1CCCCC1	-43%	32µM*	18%	/	/	/
COc1ccc(CNC(=S)Nc2ccc(-c3ccccc3)cc2)cc1	-45%	-17%	-8%	/	/	/
CC(=O)c1cccc(NC(=O)Cn2nc(-c3ccccc3Cl)ccc2=O)c1	2%	4%	3%	/	/	/
Cc1nn(-c2ccccc2)c(/N=C/c2ccccc2O)c1-c1ccccc1	-50%	?	13%	0%	-26%	/
COc1ccc(S(=O)(=O)Nc2ccccc2C)cc1	-10%[46.1 µM]	2%	24%[38.3 µM]	1%	-1%	-5
O=C(c1ccccc1)c1nn(-c2cccc(Cl)c2)ccc1=O	-18%	/	/	/	/	/
CCn1nnnc1-c1ccc(OC)c(S(=O)(=O)Nc2ccc(OC)cc2)c1	-14%[46.1 µM]	0.11µM*	12%[38.3 µM]	0%	-16%	-5
COc1ccc(NC(=S)NC(=O)/C=C/c2ccco2)cc1	-30%	7.1µM*	10%	/	/	/
O=C(Nc1cc(S(=O)(=O)Nc2ccc(Cl)cc2)ccc1N1CCCCC1)c1ccc(F)cc1	?	28µM*	-10%	2%	?	2
Cc1ccc2nc(NC(=O)COC(=O)CSc3nc(C)cc(C)n3)sc2c1	-3%[46.1 µM]	13µM*	15%[38.3 µM]	-5%	?	-6
CN1CC2([N+](=O)[O-])CC=C(Oc3ccccc3)C([N+](=O)[O-])(C1)C2 (stereo not drawn)	-30%[46.1 µM]	2.8µM*	13%[38.3 µM]	3%	-14%	-1
CCOc1cc(/C=N/NC(N)=O)ccc1OCC(=O)Nc1ccc(C)c(C)c1	8%	-15%	10%	/	/	/
SMILES	NPSR antag	ALDH1A1 inh	IMPase Li cell	ALOX12 inhib	HPGD inh	IMPase cell inh
CCN1/C(=C/C(C)=O)Sc2ccc(OC)cc21	?	?	29%[38.3 µM]	-9%	13µM*!	6
Cc1ccc(S(=O)(=O)c2nc(C(C)(C)C)oc2N2CCOCC2)cc1	4%[46.1 µM]	10µM*	10%	9%	-10%	1
Nn1c(Cc2ccccc2F)nnc1SCCOc1ccc(Cl)cc1	-31%	?	-1%	-4%	?	/
CCn1c(SCC(=O)NCC2CCCO2)nnc1-c1c[nH]c2ccccc12 (stereo not drawn)	2%[46.1 µM]	-19%	7%[38.3 µM]	-6%	32µM*	0
Cc1ccc(C)c(-n2nnnc2SCC(=O)Nc2cccc(-c3nnc4n3CCCCC4)c2)c1	?	7.1µM*	-1%[38.3 µM]	0%	-17%	-1
C=CCn1c(-c2cccc(Cl)c2)n[nH]c1=S	25%[46.1 µM]	11µM*	8.9µM*	-9%	?	-22
CCOc1ncccc1C(=O)Oc1ccc2c(c1)OCO2	1%[46.1 µM]	3%	16%[38.3 µM]	3%	-4%	2
Cc1ccc(-n2c(Cc3cccn3C)nnc2SCC(=O)Nc2nnc(C)s2)cc1	-5%[46.1 µM]	6%	-1%[38.3 µM]	-9%	-10%	-16
O=C(CSc1ccccc1)Nc1ccc(N2CCOCC2)cc1	-2%[46.1 µM]	?	2%[38.3 µM]	-3%	-8%	0
COc1cccc2cc(C(=O)NCc3ccco3)c(=O)oc12	7%	?	11µM*	0%	-26%	/
Cc1ccc(S(=O)(=O)Nc2cc(NC(=O)CN3CCOCC3)ccc2Cl)cc1	-17%[7.67 µM]	18µM*	21%[38.3 µM]	-5%	-11%	8
Cc1cc(OCC(=O)c2ccc(Br)cc2)ccc1N1C(=O)CCC1=O	-11%[46.1 µM]	?	27%[38.3 µM]	-2%	14µM*	-5
Nc1ncnc2c1ncn2C1OC(COP(=O)(O)O)C(O)C1O (stereo not drawn)	/	5%	1%	0%	-3%	/
Cc1[nH]n(-c2ccccc2)c(=S)c1C=Nc1ccc([N+](=O)[O-])cc1	-5%	5.6µM*	-6%	?	3.5µM*	/
NC1=NC[C@@H](Cc2ccc(O)cc2)N1CCc1cc(C(F)(F)F)cc(C(F)(F)F)c1	-30%	/	/	/	/	/
COc1ccc2c(c1)O[C@@H](c1cccc(C(F)(F)F)c1)[C@H](OC(=O)Nc1ccc(C)c(Br)c1)C2=O	/	2%	-6%	/	-2%	/
CCc1ccc(C(=O)NCC2COc3ccccc3O2)o1 (stereo not drawn)	-19%[46.1 µM]	-10%	0%[38.3 µM]	-3%	18µM*	22
O=[N+]([O-])c1ccc(O)c(/C=N/n2cnc3ccccc32)c1	-18%[46.1 µM]	?	12%	-4%	14µM*	9
